Test results from PubChem BioAssay (Tox21).
Results filed as inconclusive are left out. Some structures have more than one record in an assay (separate samples or runs), and their calls can disagree. Active and inactive are the calls of the source. Unless noted, the call rests on the fitted dose curve; in most records, active means well fitted activation curve with a large enough effect in the repeat runs; inconclusive means weak or mixed curves, or effect the other way; inactive means no such curve, though single readings can be large or run the other way.

Tested on: not listed separately
Assay: qHTS assay to identify small molecule agonists of the estrogen related receptor signaling pathway with the pleiotropic PPARgamma coactivator (PGC) from Tox21 10K library (AID 1224842); further: nearly all actives have a fitted effect of over 15% in size
Details: PGC/ERR reporter cell line, luciferase ONE-Glo, 18 h; series mostly up to 92.4 µM; activation: at the top concentration
Method in brief: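 PGC/ERR reporter cell line, 2,000 cells per well, incubated 6 h at 37 C before 23 nL compound in DMSO was added. After 18 h at 37 C, One-Glo luminescence read following 30 min at room temperature.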
On the % scale 0 is the no-effect control and ±100 the full control effect; potency means the concentration at half of the fitted maximal effect.

SMILES	activation	Potency
CCN1CCC2(CC1)COc1cc3c(cc12)N(C(=O)c1ccc(-c2ccc(-c4nnc(C)o4)cc2C)cc1)CC3	-36.5% (inactive)	
O=NN(CCO)CCO	1.01% (inactive)	
CCN(CC)Cc1nccn1-c1ccc([N+](=O)[O-])cc1C(=O)c1ccccc1Cl	-0.95% [at 42.5 µM] (inactive)	
CCc1cccc(C)c1N(C(=O)CCl)[C@@H](C)COC	-28.2% (inactive)	
CC(C)N(C(=O)CCl)c1ccccc1		inactive
Oc1cc(Cl)c(Cl)c(Cl)c1Cl	-24.1% (inactive)	
Fc1ccc(C(OCCN2CCN(CCCc3ccccc3)CC2)c2ccc(F)cc2)cc1	-30.2% [at 42.5 µM] (inactive)	
COC(=O)N(OC)c1ccccc1COc1ccn(-c2ccc(Cl)cc2)n1	-19.5% (inactive)	
COc1nc(C)nc(NC(=O)NS(=O)(=O)c2ccccc2Cl)n1	-0.36% (inactive)	
CNC(=O)Oc1cc(C)cc(C(C)C)c1	-0.851% (inactive)	
ClCBr	1.43% (inactive)	
c1ccc(N=NNc2ccccc2)cc1		25.2 µM (active) and inactive
COP(=O)(OC)Oc1ccc([N+](=O)[O-])cc1	-20.9% (inactive)	
C=C(C)C(=O)[O][Sn]([CH2]CCC)([CH2]CCC)[CH2]CCC	-40.8% (inactive)	
N#Cc1sc2c(=O)c3ccccc3c(=O)c=2sc1C#N	-33.3% (inactive)	
CCCCN(CCCC)C(=S)S	-4.75% (inactive)	
O=[N+]([O-])c1ccccc1-c1ccccc1	4.86% (inactive)	
COP(=S)(OC)Oc1nc(Cl)c(Cl)cc1Cl	-3.66% (inactive)	
COP(=S)(OC)Oc1ccc([N+](=O)[O-])c(C)c1	-18.1% (inactive)	

Biological target: Thyrotropin receptor (Homo sapiens) (UniProt P16473)
Assay: qHTS assay to identify small molecule agonists of the thyroid stimulating hormone receptor (TSHR) signaling pathway (AID 1224843; calls by dose curve; further: nearly all actives have a fitted effect of over 45% in size)
Details: TSHR-HEK293 cells, cAMP HTRF, agonist mode, 30 min; series mostly up to 92.4 µM; activation: at the top concentration
Method in brief: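 TSHR-HEK293 cells in agonist mode, 30 min room-temperature step, then cAMP measured by competitive HTRF (cAMP-d2 with anti-cAMP cryptate) after 1 h at room temperature. Tested at 15 concentrations in triplicate.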

Chain of Thyrotropin receptor (Homo sapiens) (P16473 whole entry, looked up): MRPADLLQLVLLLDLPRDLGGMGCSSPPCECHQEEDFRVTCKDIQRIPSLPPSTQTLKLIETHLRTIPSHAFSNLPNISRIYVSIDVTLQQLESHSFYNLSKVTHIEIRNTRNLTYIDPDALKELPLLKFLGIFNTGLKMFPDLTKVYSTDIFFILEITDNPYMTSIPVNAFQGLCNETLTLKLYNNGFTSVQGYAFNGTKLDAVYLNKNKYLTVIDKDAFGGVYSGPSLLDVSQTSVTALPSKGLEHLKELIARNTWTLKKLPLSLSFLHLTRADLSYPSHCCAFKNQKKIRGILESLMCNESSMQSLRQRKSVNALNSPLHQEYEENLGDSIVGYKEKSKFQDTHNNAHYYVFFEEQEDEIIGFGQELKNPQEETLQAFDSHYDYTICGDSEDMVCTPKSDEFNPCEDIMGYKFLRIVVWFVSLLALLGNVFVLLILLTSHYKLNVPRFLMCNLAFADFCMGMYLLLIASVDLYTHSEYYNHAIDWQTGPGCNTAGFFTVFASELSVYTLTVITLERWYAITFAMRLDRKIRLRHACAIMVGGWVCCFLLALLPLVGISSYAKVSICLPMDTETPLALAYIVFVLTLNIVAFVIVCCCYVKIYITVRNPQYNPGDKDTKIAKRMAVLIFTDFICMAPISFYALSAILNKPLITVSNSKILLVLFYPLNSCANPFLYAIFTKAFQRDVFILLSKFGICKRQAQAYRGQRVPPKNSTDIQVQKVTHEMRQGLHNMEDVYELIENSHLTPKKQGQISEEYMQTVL

SMILES	activation	Potency
O=NN(CCO)CCO	-0.0626% (inactive)	
CCN(CC)Cc1nccn1-c1ccc([N+](=O)[O-])cc1C(=O)c1ccccc1Cl	-0.867% [at 42.5 µM] (inactive)	
Nc1ccc(Cl)cc1C(=O)c1ccccc1F	-14.8% [at 42.5 µM] (inactive)	
C#CCO	1.15% (inactive)	
CCc1cccc(C)c1N(C(=O)CCl)[C@@H](C)COC		34.4 µM (active)
Oc1cc(Cl)c(Cl)c(Cl)c1Cl	1.34% (inactive)	
Fc1ccc(C(OCCN2CCN(CCCc3ccccc3)CC2)c2ccc(F)cc2)cc1	-2.02% [at 42.5 µM] (inactive)	
COc1nc(C)nc(NC(=O)NS(=O)(=O)c2ccccc2Cl)n1	-7.44% (inactive)	
ClCBr	2.55% (inactive)	
COP(=O)(OC)Oc1ccc([N+](=O)[O-])cc1	5.18% (inactive)	
CC(C)Br	2.51% (inactive)	
C=C(C)C(=O)[O][Sn]([CH2]CCC)([CH2]CCC)[CH2]CCC		0.486 µM (active)
O=[N+]([O-])c1ccccc1-c1ccccc1	-2.63% (inactive)	
COP(=S)(OC)Oc1nc(Cl)c(Cl)cc1Cl	8.53% (inactive)	
COP(=S)(OC)Oc1ccc([N+](=O)[O-])c(C)c1	-21.1% (inactive)	
